Reference: PubChem BioAssay (Tox21)
Records with an inconclusive call do not appear. Activity calls are given as the source filed them. Unless noted, calls come from the whole dose curve; as a rule, active = well fitted curve in the direction sought with a large enough effect in the repeat runs; inconclusive = weak or mixed curves; inactive = no such curve, though single readings can be large; an effect the other way counts as inactive or inconclusive.

Experiments:
[1] = target: Estrogen receptor (Homo sapiens) (UniProt P03372); assay: qHTS assay to identify small molecule agonists of the estrogen receptor alpha (ER-alpha) signaling pathway in the presence of an antagonist (AID 1259383; calls by dose curve; note: top concentration of the series differs between compounds; nearly all actives have a fitted effect of over 15% in size)
Procedure, shortened: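 VM7Luc4E2 cells express endogenous full-length ER-alpha with an ERE-luciferase reporter and were hormone-deprived for 5 days. Compounds at 15 concentrations were added with 10.0nM ICI-182,780 for 22hr at 37C. Luminescence was read with ONE-Glo.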

[2] = qHTS assay to identify small molecule agonists of the estrogen receptor alpha (ER-alpha) signaling pathway in the presence of an antagonist - cell viability counter screen (AID 1259386);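 note: series mostly up to about 92 µM; cells exposed to compounds for 22 h at 37 °C before the viability read; nearly all actives have a fitted effect of over 30% in size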
Procedure, shortened: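 Cell viability in VM7Luc4E2 cells (endogenous full-length ER-alpha) measured by CellTiter-Fluor fluorescence in the same wells as the luciferase screen. Cells pre-cultured 5 days in charcoal-stripped serum, then treated 22 h with compounds at 15 concentrations plus 10.0nM ICI-182,780.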

[3] = target: Progesterone receptor (Homo sapiens) (UniProt P06401); assay: qHTS assay to identify small molecule agonists of the progesterone receptor (PR) signaling pathway (AID 1346784; calls by dose curve; note: nearly all actives have a fitted effect of over 30% in size)
Procedure, shortened: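 Beta-lactamase reporter read-out: after 16 hr compound treatment at 37C and a further 2 hr at room temperature with LiveBLAzer B/G FRET substrate, fluorescence was measured in PR-UAS-bla HEK 293T cells grown in 2% charcoal-stripped serum.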

[4] = target: Progesterone receptor (Homo sapiens) (UniProt P06401); assay: qHTS assay to identify small molecule antagonists of the progesterone receptor (PR) signaling pathway (AID 1346795; active = well fitted inhibition curve with a large enough effect in the signal ratio in the repeat runs, not every such curve was filed as active; the % refers to the signal ratio)
Procedure, shortened: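 Read-out is fluorescence from the LiveBLAzer B/G FRET substrate, cleaved by a UAS-controlled beta-lactamase in PR-UAS-bla HEK293T cells after 16 hr exposure to compound plus 1 nM promegestone (final), followed by 2 hr at room temperature.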

[5] = qHTS assay to identify small molecule antagonists of the progesterone receptor (PR) signaling pathway - cell viability counter screen (AID 1346798); note: nearly all actives have a fitted effect of over 50% in size; note: potency is the fitted concentration of half-maximal effect
Procedure, shortened: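 HEK293T PR-UAS-bla, 2% charcoal-stripped FBS; 4 hr pre-plate; cpd + R5020, 16 h 37C; LiveBLAzer read first; then CellTiter-Glo 30 min RT, luminescence.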

[6] = qHTS assay to identify small molecule agonists of the progesterone receptor (PR) signaling pathway - cell viability counter screen (AID 1346799; calls by dose curve; note: nearly all actives have a fitted effect of over 45% in size)
Procedure, shortened: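 Luminescence from CellTiter-Glo, added after the beta-lactamase FRET read in the same wells, gave cytotoxicity in PR-UAS-bla HEK293T cells treated with compounds for 16 hr at 37C.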

[7] = qHTS assay to identify small molecule antagonists of the TGF-beta/Smad signaling pathway - cell viability counter screen (AID 1346824); note: nearly all actives have a fitted effect of over 50% in size
Procedure, shortened: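 SBE-bla HEK 293T cells were plated overnight at 37 C, then given compounds in DMSO plus TGF-beta1 (added as 0.25 ng/mL solution) for 5 hr. After the bla read, CellTiter-Glo was added to the same wells and luminescence read after 30 min at room temperature.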

[8] = qHTS assay to identify small molecule agonists of the TGF-beta/Smad signaling pathway - cell viability counter screen (AID 1346829); note: top concentration of the series differs between compounds; nearly all actives have a fitted effect of over 45% in size
Procedure, shortened: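 After overnight seating at 37 C and 5% CO2, reporter cells got compounds for 5 hr and FRET substrate for 2 hr; cell viability then came from CellTiter-Glo luminescence.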

[9] = qHTS assay to identify small molecule agonists of the TGF-beta/Smad signaling pathway (AID 1346859; active = well fitted activation curve with a large enough effect in the signal ratio in the repeat runs, not every such curve was filed as active; the % refers to the signal ratio; note: series mostly up to about 77 µM)
Procedure, shortened: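 SBE-bla HEK 293T, 4,000 cells/well, plated o/n; cpd in DMSO, 5 hr, 37 C/5% CO2; B/G FRET substrate 2 hr RT; ex 405, em 460/530 nm.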

[10] = target: Thyrotropin-releasing hormone receptor (Homo sapiens) (UniProt P34981); assay: qHTS assay to identify small molecule antagonists of the thyrotropin-releasing hormone receptor (TRHR) signaling pathway (AID 1346877; active = well fitted inhibition curve with a large enough effect in the repeat runs, not every such curve was filed as active; note: series mostly up to about 51 µM)
Procedure, shortened: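 TRHR-expressing HEK293 cells loaded with calcium dye for 2 h at 37 C; compounds pre-incubated 5 min at room temperature before TRH challenge at 1 nM final. Intracellular calcium fluorescence read kinetically for 3 min; 15 concentrations in triplicate.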

[11] = target: Thyrotropin-releasing hormone receptor (Homo sapiens) (UniProt P34981); assay: qHTS assay to identify small molecule agonists of the thyrotropin-releasing hormone receptor (TRHR) signaling pathway (AID 1346891; calls by dose curve; note: series mostly up to about 58 µM)
Procedure, shortened: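 Intracellular calcium rise, read as fluorescence every second for 3 min, served as the agonist signal in dye-loaded HEK293 cells expressing TRHR; each compound ran at 15 concentrations in triplicate.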

[12] = Human pregnane X receptor (PXR) small molecule agonists, qHTS cell viability counter screen (AID 1346977); note: nearly all actives have a fitted effect of over 50% in size
Procedure, shortened: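 PXR-Luc HepG2, 2,000 cells/well, 5% charcoal-stripped FBS; 5hr settle; cpd 24hr, 37C/5% CO2; CellTiter-Fluor at 23hr, read 1hr later (fluorescence).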

[13] = Caspase-3/7 induction in HepG2 cells by small molecules, qHTS assay (AID 1346978); note: nearly all actives have a fitted effect of over 15% in size
Procedure, shortened: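 Wild-type HepG2 cells (2,000/well) were settled 5 h at 37 C, 5% CO2, then exposed to compounds in DMSO for 17 h. Caspase-3/7 activity was read by luminescence 30 min after adding Caspase-Glo 3/7 reagent at room temperature.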

[14] = Caspase-3/7 induction in CHO-K1 cells by small molecules, qHTS cell viability counter screen (AID 1346979); note: nearly all actives have a fitted effect of over 35% in size
Procedure, shortened: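 Cells (CHO-K1, wild type) are plated at 1,500 per well and incubated 5hr. Test compounds in DMSO are then pinned in, followed by 16hr at 37C and 5% CO2. Viability is read by CellTiter-Fluor fluorescence after 1hr.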

[15] = Caspase-3/7 induction in CHO-K1 cells by small molecules, qHTS assay (AID 1346980); note: nearly all actives have a fitted effect of over 15% in size
Procedure, shortened: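 Wild-type cells were seeded at 1,500 per well and settled 5 hr at 37 C, 5% CO2, then exposed to DMSO-dissolved compounds for 17 hr. Caspase-Glo 3/7 reagent was added, and luminescence was read after 30min at room temperature.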

[16] = Caspase-3/7 induction in HepG2 cells by small molecules, qHTS cell viability counter screen (AID 1346981); note: series mostly up to about 92 µM; nearly all actives have a fitted effect of over 30% in size
Procedure, shortened: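 Wild-type HepG2 cells, 2,000/well, settled 5 hr at 37 C, 5% CO2 before compound addition. Viability read by CellTiter-Fluor fluorescence, reagent added after 16 hr compound exposure, then 1 hr at 37C, in the same wells as the caspase read.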

[17] = qHTS assay to identify small molecule agonists or antagonists of the thyroid stimulating hormone receptor (TSHR) signaling pathway - wild type cell line counter screen (AID 1259384; calls by dose curve)
Procedure, shortened: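 Wild-type HEK293 cells were plated 18 h at 37 C/5% CO2, pin-dosed with compound plus Ro20-1724 medium, held 30 min at room temperature, then given cAMP-d2 and anti-cAMP-cryptate; fluorescence was read after 1 h. Fifteen concentrations, triplicate.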

[18] = target: Thyrotropin receptor (Homo sapiens) (UniProt P16473); assay: qHTS assay to identify small molecule antagonists of the thyroid stimulating hormone receptor (TSHR) signaling pathway (AID 1259385; calls by dose curve; note: nearly all actives have a fitted effect of over 20% in size)
Procedure, shortened: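 TSHR-HEK293 cells were plated and held 18 h at 37C/5% CO2, then given compound plus Ro20-1724 and stimulated with TSH at 1.5 ng/mL final. After 30 min at room temperature, cAMP was detected with cAMP-d2/anti-cAMP-cryptate (1 h) by fluorescence.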

[19] = qHTS assay to identify small molecule antagonists of the estrogen receptor beta (ER-beta) signaling pathway - cell viability counter screen (AID 1259382);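 note: HEK293T cells carrying ER-beta-UAS-bla reporter stimulated with estradiol; series mostly up to about 92 µM; nearly all actives have a fitted effect of over 55% in size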
Procedure, shortened: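 ER-beta-UAS-bla HEK293T cells in 2% charcoal-stripped FBS medium, treated with compound plus 1 nM 17-beta-estradiol for 16 h at 37C. Viability read by CellTiter-Glo luminescence after 30 min at room temperature in the same wells.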

Measured: Potency

Thyrotropin-releasing hormone receptor (Homo sapiens), sequence (P34981 whole entry, looked up): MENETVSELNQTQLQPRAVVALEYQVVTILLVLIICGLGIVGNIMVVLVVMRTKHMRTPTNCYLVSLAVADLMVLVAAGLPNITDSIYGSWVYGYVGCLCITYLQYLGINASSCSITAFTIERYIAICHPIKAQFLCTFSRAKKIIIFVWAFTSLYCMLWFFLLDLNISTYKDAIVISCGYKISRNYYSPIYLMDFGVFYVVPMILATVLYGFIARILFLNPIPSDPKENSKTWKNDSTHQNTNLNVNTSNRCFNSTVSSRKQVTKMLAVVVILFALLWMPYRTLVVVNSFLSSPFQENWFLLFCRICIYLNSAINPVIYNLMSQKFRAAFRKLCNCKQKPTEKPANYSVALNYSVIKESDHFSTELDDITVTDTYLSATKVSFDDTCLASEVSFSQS
Estrogen receptor (Homo sapiens), sequence (P03372 whole entry, looked up): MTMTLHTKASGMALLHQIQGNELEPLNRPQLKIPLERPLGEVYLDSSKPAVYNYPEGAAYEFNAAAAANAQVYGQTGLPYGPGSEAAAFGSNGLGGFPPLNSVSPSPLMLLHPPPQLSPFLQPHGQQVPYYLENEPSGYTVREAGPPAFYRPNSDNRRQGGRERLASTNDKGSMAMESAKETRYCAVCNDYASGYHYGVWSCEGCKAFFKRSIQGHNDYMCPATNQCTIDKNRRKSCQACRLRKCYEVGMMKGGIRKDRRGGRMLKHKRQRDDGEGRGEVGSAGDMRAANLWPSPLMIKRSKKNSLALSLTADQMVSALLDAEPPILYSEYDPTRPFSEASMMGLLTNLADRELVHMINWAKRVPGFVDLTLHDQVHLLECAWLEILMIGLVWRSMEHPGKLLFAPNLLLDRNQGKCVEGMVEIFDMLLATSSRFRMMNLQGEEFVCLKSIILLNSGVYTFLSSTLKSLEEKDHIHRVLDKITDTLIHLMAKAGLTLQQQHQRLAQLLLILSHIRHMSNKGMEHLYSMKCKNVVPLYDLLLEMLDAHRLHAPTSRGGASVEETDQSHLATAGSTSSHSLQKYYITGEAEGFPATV
Thyrotropin receptor (Homo sapiens), sequence (P16473 whole entry, looked up): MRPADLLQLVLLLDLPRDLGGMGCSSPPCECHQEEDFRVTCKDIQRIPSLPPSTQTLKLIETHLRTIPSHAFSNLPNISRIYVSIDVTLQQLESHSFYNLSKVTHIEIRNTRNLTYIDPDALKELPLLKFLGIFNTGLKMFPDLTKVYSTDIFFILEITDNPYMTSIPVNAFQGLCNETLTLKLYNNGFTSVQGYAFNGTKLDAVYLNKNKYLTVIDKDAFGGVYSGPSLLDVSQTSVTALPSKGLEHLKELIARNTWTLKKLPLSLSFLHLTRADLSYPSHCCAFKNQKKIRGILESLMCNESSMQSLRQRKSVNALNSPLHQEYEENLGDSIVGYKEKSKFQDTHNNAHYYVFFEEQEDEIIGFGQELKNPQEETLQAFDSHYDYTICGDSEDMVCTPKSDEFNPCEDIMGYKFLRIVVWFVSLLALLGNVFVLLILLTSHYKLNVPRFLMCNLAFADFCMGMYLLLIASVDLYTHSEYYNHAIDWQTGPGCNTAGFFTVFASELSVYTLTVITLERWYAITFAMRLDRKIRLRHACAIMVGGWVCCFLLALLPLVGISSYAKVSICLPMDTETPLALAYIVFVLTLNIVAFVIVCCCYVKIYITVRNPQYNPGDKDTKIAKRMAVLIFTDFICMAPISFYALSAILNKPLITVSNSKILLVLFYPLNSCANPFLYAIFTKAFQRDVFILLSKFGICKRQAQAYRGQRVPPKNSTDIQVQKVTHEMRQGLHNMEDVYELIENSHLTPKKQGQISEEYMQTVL
Progesterone receptor (Homo sapiens), sequence (P06401 whole entry, looked up): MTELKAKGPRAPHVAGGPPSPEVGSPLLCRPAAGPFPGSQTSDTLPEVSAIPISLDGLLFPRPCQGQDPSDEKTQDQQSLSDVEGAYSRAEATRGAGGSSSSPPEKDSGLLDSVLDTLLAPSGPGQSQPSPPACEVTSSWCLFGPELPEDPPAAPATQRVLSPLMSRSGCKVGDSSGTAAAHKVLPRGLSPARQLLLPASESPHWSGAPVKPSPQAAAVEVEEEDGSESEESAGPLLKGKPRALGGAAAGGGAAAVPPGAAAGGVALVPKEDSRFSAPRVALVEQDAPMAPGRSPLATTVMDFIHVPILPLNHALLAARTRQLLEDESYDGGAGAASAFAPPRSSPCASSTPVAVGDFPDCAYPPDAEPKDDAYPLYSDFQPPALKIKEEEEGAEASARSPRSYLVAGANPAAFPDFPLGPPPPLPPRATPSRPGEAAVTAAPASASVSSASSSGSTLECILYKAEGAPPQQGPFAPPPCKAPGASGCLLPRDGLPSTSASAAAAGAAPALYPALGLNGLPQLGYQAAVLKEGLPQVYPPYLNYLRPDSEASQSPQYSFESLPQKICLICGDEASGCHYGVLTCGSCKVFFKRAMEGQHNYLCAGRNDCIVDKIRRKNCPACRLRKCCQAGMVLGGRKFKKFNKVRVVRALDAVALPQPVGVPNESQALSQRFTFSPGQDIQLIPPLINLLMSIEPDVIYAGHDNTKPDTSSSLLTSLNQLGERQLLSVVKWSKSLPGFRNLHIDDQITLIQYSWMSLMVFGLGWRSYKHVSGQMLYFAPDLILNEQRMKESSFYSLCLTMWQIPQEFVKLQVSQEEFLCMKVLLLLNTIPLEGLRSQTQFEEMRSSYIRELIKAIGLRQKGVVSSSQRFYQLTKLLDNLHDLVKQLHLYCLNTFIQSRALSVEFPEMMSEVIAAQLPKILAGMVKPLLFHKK

CCC(CO)CO
not listed: [17] | [18] | [19]
inactive: all other assays above

CCOC(=O)CC#N
not listed: [19]
inactive: all other assays above

CCCCCC1Nc2cc(C(F)(F)F)c(S(N)(=O)=O)cc2S(=O)(=O)N1 (configuration not stated)
not listed: [5] | [6] | [19]
inactive: all other assays above

NCCc1ccn[nH]1
not listed: [10] | [11] | [19]
inactive: all other assays above

O=S1(=O)CCCC1
not listed: [4] | [16] | [17] | [18] | [19]
inactive: all other assays above

CCc1nccnc1C
not listed: [3] | [4] | [19]
inactive: all other assays above

C/C=C(\C)C(=O)OCC/C=C\CC
not listed: [1] | [19]
inactive: all other assays above

CNCc1ccccc1
not listed: [1] | [5] | [6] | [17] | [18] | [19]
inactive: all other assays above

CC(C)c1ccccc1O
not listed: [1] | [10] | [11] | [19]
inactive: all other assays above

CCN(CCC#N)c1ccccc1
not listed: [4] | [5] | [10] | [11] | [16] | [19]
inactive: all other assays above

C1CCN2C[C@@H]3C[C@@H](CN4CCCC[C@@H]34)[C@H]2C1
not listed: [1] | [5] | [6] | [17] | [18]
inactive: all other assays above

Cc1ccc2c(c1)c1c3n2CCNC3CCC1 (configuration not stated)
not listed: [1] | [5] | [6] | [12] | [16] | [19]
inactive: all other assays above

C=CCOC(=O)c1ccc(C(=O)OCC=C)c(C(=O)OCC=C)c1
not listed: [4] | [5] | [18] | [19]
inactive: all other assays above

Cc1cccc(NC(=S)N(C)C)c1
active: [5] 30.6 µM
not listed: [1] | [3] | [4] | [12] | [19]
inactive: all other assays above

Cc1cccc(Nc2ccncc2S(=O)(=O)NC(=O)NC(C)C)c1
not listed: [10] | [11] | [14] | [19]
inactive: all other assays above

CO/N=C(/C(=O)N[C@@H]1C(=O)N2C(C(=O)O)=C(Cn3nnc(C)n3)CS[C@H]12)c1csc(N)n1
not listed: [1] | [19]
inactive: all other assays above

O=C(/C=C/c1ccccc1)NCCO
not listed: [3] | [11] | [14] | [19]
inactive: all other assays above
